This is an account of results in PubChem BioAssay AID504332 (National Center for Advancing Translational Sciences (NCATS), 2011).

In all, about 350,000 compounds went through this assay and about 31,000 (8.9%) were called active. Where a call stands in place of a potency, no number is given. About 15% were inconclusive and are not listed. This is one part of a sample in which actives are shown more often than they occur. Calls follow the shape of the dose curve; as a rule, active = well fitted inhibition curve with a large enough effect; inconclusive = small, poorly fitted or top-dose-only effect; inactive = no such curve, though single readings can be large or run the other way.
Potency is read from the fitted curve at half-maximal effect.

Chain of Histone-lysine N-methyltransferase EHMT2 (Homo sapiens) (Q96KQ7 913-1193 limits assumed): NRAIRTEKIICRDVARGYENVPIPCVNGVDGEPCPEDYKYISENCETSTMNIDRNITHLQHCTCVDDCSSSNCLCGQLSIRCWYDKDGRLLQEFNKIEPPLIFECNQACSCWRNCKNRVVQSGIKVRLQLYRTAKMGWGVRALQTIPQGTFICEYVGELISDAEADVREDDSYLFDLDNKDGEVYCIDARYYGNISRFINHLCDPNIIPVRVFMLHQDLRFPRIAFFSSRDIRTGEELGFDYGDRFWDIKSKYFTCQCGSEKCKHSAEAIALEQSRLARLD

The target of the experiment is Histone-lysine N-methyltransferase EHMT2 (Homo sapiens) (UniProt Q96KQ7). As to the kind of experiment: qHTS Assay for Inhibitors of Histone Lysine Methyltransferase G9a. Also: nearly all actives have a fitted effect of over 75% in size. As to conditions: G9a H3K9 monomethylation, AlphaScreen, 2 h; series mostly up to 59 µM. In a few lines:
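G9a (20 nM) was preincubated 15 min with compound, then reacted 2 h at room temperature with 500 nM biotin-H3K9 peptide and 20 µM SAM. Monomethyl-H3K9 detected by AlphaScreen using anti-H3K9me1 antibody.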
On the technique in general: qHTS replaces the single test concentration by a dilution series.
Consider `Cc1cccc(C(=O)NCc2nnc(SC(C)C(=O)Nc3nnc(C)s3)n2C)c1` (stereo not drawn), for which the Potency entry is “inactive”.

In the case of `COc1ccc(OC)c(-n2nnc3c(sc4nc(C)c(Br)c(C)c43)c2=O)c1`, the Potency result is “inactive”.

`S=C(NN=C1CCN(Cc2ccccc2)CC1)NC1CCCCC1`: the Potency is 50.1 µM (active).

As for `Cc1n[nH]c(=S)n1/N=C/c1ccc(Br)o1`, the Potency is 3.16 µM (active).

For `CC(C)OCCCn1c(SCC(=O)c2ccccc2)nc2c(sc3ccccc32)c1=O`, the Potency entry was “inactive”.

Turning to `CCN(CC(=O)Nc1ccccc1C(=O)NC1CC1)Cc1cccs1`, the Potency result was “inactive”.

Consider `COC(=O)c1ccc(OCC(=O)NC(C)(C)C)cc1`, for which the activity, negative = inhibition was 4.75% [at 102 µM] (inactive).

As for `COc1ccc(OCC(=O)Nc2nnc(-c3ccco3)s2)cc1`, the Potency is 50.1 µM (active).

Consider `O=C(/C=C/c1cccc(C(F)(F)F)c1)N1CCN(c2ccccn2)CC1`, for which the Potency result was “inactive”.

For `CNc1nnc(-c2ccco2)s1`, the activity, negative = inhibition is 6.5% [at 102 µM] (inactive).

On to `COc1ccccc1CCC(=O)OCC(=O)N1CCN(S(=O)(=O)c2ccc(C)cc2C)CC1`, for which the Potency entry was “inactive”.

With `CCCCOC(=O)Cn1c(=O)n(CC(=O)OCCCC)c2cc(C)ccc21`, the Potency result was “inactive”.

For `COc1ccc(NC(=O)Cn2c(=O)n(Cc3ccc(C(=O)NCc4ccccc4Cl)cc3)c(=O)c3ccccc32)cc1`, the Potency result was “inactive”.

In the case of `C=CCn1c(SCC(=O)NCC2CCCO2)nc2sc(C)c(C)c2c1=O` (stereo not drawn), the Potency result was “inactive”.

As to `COc1cc([N+](=O)[O-])cc([N+](=O)[O-])c1NC(=O)N1CCOCC1`, the Potency was 50.1 µM (active).

As to `COc1cccc(C(=O)Nc2ccc3oc(-c4ccc5ccccc5c4)nc3c2)c1`, the Potency result is “inactive”.

Consider `Cc1cccc(N2CCN(C(=O)Cn3ncc4c5ccccc5n(C)c4c3=O)CC2C)c1` (stereo not drawn), for which the Potency result is “inactive”.

With `CCOC(=O)C1=C(C)Nc2sc(C(=O)c3ccc(Br)cc3)c(N)c2C1c1ccc(C(=O)OC)cc1` (stereo not drawn), the activity, negative = inhibition is 0.599% [at 12.7 µM] (inactive).

As to `CC(C)C(=O)Nc1c(O)c2ccccc2[nH]c1=O`, the Potency result was “inactive”.

On to `CCN(c1ccc(Cl)cc1)S(=O)(=O)c1nnc(NC(=O)c2ccco2)s1`, for which the Potency result is “inactive”.

Consider `COc1cc(Br)c(-c2sc(Nc3ccccc3)n[n+]2-c2ccccc2)cc1OC`, for which the Potency was 28.2 µM (active).

Turning to `Cc1ccc(/C=C(\C#N)C(=O)Nc2cc(C)ccc2C)cc1`, the Potency entry is “inactive”.

For the molecule `COC(=O)CSc1nnc(NC(=O)CCc2ccccc2)s1`, the Potency result is “inactive”.

For `CC1CC(=O)Nc2ccccc2N1C(=O)COc1ccc2cc(Br)ccc2c1` (stereo not drawn), the activity, negative = inhibition was -5.57% [at 2.33 µM] (inactive).

Regarding `CCN(CCCNC(=O)Cn1ncc2c3ccccc3n(C)c2c1=O)Cc1ccccc1`, the Potency entry was “inactive”.

Turning to `COc1cccc(CNC(=O)C2CC(=O)N(C3CCCCCCC3)C2)c1` (stereo not drawn), the Potency entry is “inactive”.

In the case of `CCOc1ccc(NC(=O)c2cc(C)nc3ccccc23)cc1`, the Potency entry was “inactive”.

Turning to `CCOC(=O)CN1C(=O)C(O)(CC(=O)c2ccccn2)c2ccccc21` (stereo not drawn), the Potency result is “inactive”.

For `C[C@H](NC(=O)OC(C)(C)C)c1nnc(SCC(N)=O)o1`, the Potency entry is “inactive”.

Regarding `CCCNC(=O)c1ccc(Cn2c(SCC(N)=O)nc3ccccc3c2=O)cc1`, the Potency entry is “inactive”.

With `O=C(Nc1nnc(-c2ccccc2)o1)c1cc(-c2cccs2)nc2ccccc12`, the Potency is 39.8 µM (active).

Turning to `Cc1ccc2c(=O)c(C(=O)c3ccc(F)cc3)cn(CC(=O)NC3CCCCC3)c2n1`, the Potency result is “inactive”.

Consider `COc1ccc(NC(=O)CN(C)C(=O)/C=C/c2cn(Cc3ccccc3)nc2-c2cccnc2)cc1`, for which the Potency was 7.94 µM (active).

In the case of `Cn1c(=O)c2c(nc(NCCc3ccccc3)n2Cc2ccccc2Br)n(C)c1=O`, the Potency result is “inactive”.

Consider `CCCc1[nH]nc2c1C(C1CC=CCC1)C(C#N)=C(N)O2` (stereo not drawn), for which the Potency result was “inactive”.

Regarding `CCn1c(SC)nc(O)c(C(c2ccc(OC)c(O)c2)c2c(O)nc(SC)n(CC)c2=O)c1=O`, the Potency is 10 µM (active).

In the case of `N#Cc1cccc(OC(=O)c2ccc3c(=O)n4c(nc3c2)CCC4)c1`, the activity, negative = inhibition was -1.34% [at 0.501 µM] (inactive).

On to `Cc1ccc(-c2noc(CSc3nnc(-c4ccc(Cl)cc4)n3C)n2)cc1`, for which the Potency entry was “inactive”.

On to `CCn1c(SCC(=O)Nc2ccc3c(c2)OCCO3)nnc1C(C)C`, for which the Potency result was “inactive”.

For `COc1ccc(CNC(=O)Cc2coc3ccc(C(C)C)cc23)cc1`, the Potency entry is “inactive”.

For `O=C(O)c1ccc2c(c1)N(Cc1ccc(F)cc1)C(=O)c1ccccc1S2=O` (stereo not drawn), the Potency entry is “inactive”.

Consider `CCOC(=O)Cc1csc(SCC(=O)Nc2ccc(C)cc2F)n1`, for which the activity, negative = inhibition was 25.5% [at 102 µM] (inactive).

On to `CCCCC(=O)OC1=CN(Cc2ccccc2)S(=O)(=O)c2ccccc21`, for which the Potency entry is “inactive”.

On to `CC(C)(C)c1ccc(Oc2ccc(N)cc2)cc1`, for which the Potency is 50.1 µM (active).

In the case of `COc1cccc(C2=CC(=O)C[C@H](c3ccc(F)cc3)C2)c1OC`, the activity, negative = inhibition is -9.38% [at 0.501 µM] (inactive).

As for `Cc1cccc(N2CCN(C(=O)c3ccc(Nc4nc5ccccc5n5nnnc45)cc3)CC2)c1C`, the Potency entry is “inactive”.

On to `CCCCCc1c(C)nc(N2CCN(Cc3ccc4c(c3)OCO4)CC2)[nH]c1=O`, for which the Potency entry is “inactive”.

In the case of `O=C(c1ccc(C(F)(F)F)cc1)N1CCC(c2nc(-c3ccc(S(=O)(=O)N4CCCC4)cc3)no2)CC1`, the Potency entry is “inactive”.

On to `Cc1cccc(C(=O)NC(=S)N(C)C2CCCCC2)c1`, for which the Potency entry is “inactive”.

For `COc1cc(Cl)ccc1OCc1cc(C(=O)N(C)CCc2c(C)n[nH]c2C)no1`, the Potency was 39.8 µM (active).

In the case of `COc1ccccc1-c1nc(SC)n[nH]1`, the activity, negative = inhibition was -11.3% [at 102 µM] (inactive).

In the case of `CSC1=N/C(=C\C=C\c2cccs2)C(=O)S1`, the Potency was 7.94 µM (active).

As to `O=C(Cn1c(=O)sc2ccccc21)Nc1nc2c(s1)CCCC2`, the activity, negative = inhibition was -39.4% [at 102 µM] (inactive).

Regarding `C/C(=N\NC(=O)c1ccccc1F)c1ccccn1`, the Potency result was “inactive”.

Consider `O=C(NNC(=O)c1cc(-c2ccccc2Cl)nc2ccccc12)c1csc(N2CCOCC2)n1`, for which the activity, negative = inhibition is 10% [at 2.33 µM] (inactive).

For `COC(=O)CNc1nc(Cl)nc(N2CCC(C)CC2)n1`, the Potency was 56.2 µM (active).

Regarding `CC(OC(=O)CCC(=O)c1ccccc1)C(=O)Nc1ccc(F)cc1` (stereo not drawn), the Potency result was “inactive”.

Consider `Cc1cc(C)c2oc(C(=O)Nc3c(C(=O)Nc4ccccc4)oc4ccccc34)cc(=O)c2c1`, for which the Potency entry is “inactive”.

In the case of `CCOC(=O)c1cccc(NS(=O)(=O)c2cc(-c3cnc(C)o3)ccc2OC)c1`, the Potency entry is “inactive”.

`O=C1CCC([N+](=O)[O-])C(c2ccccc2Br)N1` (stereo not drawn): the Potency entry is “inactive”.

Regarding `Cn1c(CCC(=O)Nc2ccccc2F)nnc1SCC(=O)Nc1ccccc1Cl`, the Potency result is “inactive”.

As to `COC(=O)C1CCN(C(=O)c2cc(=O)[nH]c3ccccc23)CC1`, the Potency entry was “inactive”.

Regarding `Cc1ccn(CCC(=O)N2c3ccccc3CC2C)n1` (stereo not drawn), the Potency entry was “inactive”.

Consider `O=C1Nc2ccccc2/C1=C/c1ccnc2ccccc12`, for which the Potency result is “inactive”.

On to `COCCN(Cc1ccco1)C(=O)Cn1ncc2c([nH]c3ccccc32)c1=O`, for which the Potency result is “inactive”.

As to `O=C(Nc1ccc(F)c([N+](=O)[O-])c1)C1CC(=O)N(Cc2ccccc2)C1` (stereo not drawn), the Potency result was “inactive”.

In the case of `O=C(CSc1ncc(S(=O)(=O)c2ccc(Br)cc2)c(=O)[nH]1)Nc1ccc2c(c1)OCCO2`, the Potency entry was “inactive”.

As for `Cc1sc(NC(=O)C2=COCCO2)c(C#N)c1C`, the Potency is 11.2 µM (active).

As for `COc1ccc(NC(=O)CCCN2C(=O)CCn3nc(-c4cn(C)c5ccccc45)cc32)cc1OC`, the Potency result is “inactive”.

In the case of `CCn1c(SCC(=O)Nc2ccc(S(=O)(=O)Nc3onc(C)c3C)cc2)nnc1-c1ccccc1`, the Potency result is “inactive”.

Take `Cc1cccc(C)c1Nc1nnc(SCC(=O)Nc2sccc2C#N)s1`: the Potency entry is “inactive”.

`C#CCOc1ccc(C2CC(=O)Nc3c2c(C)nn3-c2nc(C)cc(C)n2)cc1` (stereo not drawn): the Potency entry was “inactive”.

Consider `Cc1nc2sc(C(c3ccco3)N3CCOCC3)c(O)n2n1` (stereo not drawn), for which the Potency was 11.2 µM (active).

With `Oc1ccc(N=Cc2c(O)ccc3ccccc23)cc1`, the Potency is 1 µM (active).

Consider `CC(C)n1c(-c2cccs2)nc2ccccc21`, for which the Potency result was “inactive”.

On to `C=CCOC(=O)C1=C(C)NC(C)=C(C(=O)OCC=C)C1c1cccs1`, for which the Potency entry was “inactive”.

On to `COc1ccc(OCCCCN2CCC(C)CC2)cc1`, for which the activity, negative = inhibition is 5.74% [at 102 µM] (inactive).

For `CC(=O)NCCC(=O)Nc1cc(S(=O)(=O)N2CCOCC2)ccc1N1CCOCC1`, the Potency result is “inactive”.

Regarding `Oc1cc(O)c2c(c1)OC(c1ccc(O)c(O)c1)C(O)C2` (stereo not drawn), the Potency was 2.51 µM (active).

As to `CN1CCN(C(CNC(=O)c2ccccc2F)c2ccc3c(c2)OCO3)CC1` (stereo not drawn), the Potency result is “inactive”.

Take `Cc1cccc(N2CCN(C(=O)c3cccc(S(=O)(=O)N4CCc5ccccc5C4)c3)CC2C)c1` (stereo not drawn): the Potency entry was “inactive”.

Consider `O=S(=O)(Nc1cc(S(=O)(=O)N2CCOCC2)ccc1N1CCCC1)c1cccs1`, for which the Potency is 20 µM (active).

Turning to `COc1cccc(N2CC(NC(=O)c3ccc4ccccc4c3)CC2=O)c1` (stereo not drawn), the activity, negative = inhibition is 2.32% [at 102 µM] (inactive).

For the molecule `CC(=O)N1CCN(c2ccccc2NC(=S)NC(=O)c2cc3ccccc3o2)CC1`, the Potency result was “inactive”.

In the case of `COc1ccc(OC)c(-c2noc(N3CCN(c4cc(Cl)ccc4C)CC3)n2)c1`, the Potency result was “inactive”.

For the molecule `O=S(=O)(NCc1ccc(Cl)cc1Cl)c1cccs1`, the activity, negative = inhibition is 14.7% [at 0.501 µM] (inactive).

Take `CC(C)c1ccc(/C=C/C(=O)NCCCN2CCOCC2)cc1`: the Potency result was “inactive”.

Turning to `O=C(Nc1cc(Cl)cc(Cl)c1)c1ccc2c(c1)N(Cc1cccc(Cl)c1)C(=O)c1ccccc1S2=O` (stereo not drawn), the Potency result is “inactive”.

`NC(=O)N1CCc2ccccc21`: the Potency entry is “inactive”.

Consider `O=C(NCc1ccncc1)c1cccc(NS(=O)(=O)c2ccc(F)c(F)c2)c1`, for which the Potency result is “inactive”.

With `O=C(CCn1c(=S)[nH]c2cc3c(cc2c1=O)OCO3)NCc1ccc(Cl)cc1`, the Potency result was “inactive”.

As for `CCOC(=O)c1sc(NC(=O)CSc2nc(C)cc(C(F)(F)F)n2)c(C#N)c1C`, the Potency is 11.2 µM (active).

Take `COc1cc2c(cc1OC)C(c1cccc([N+](=O)[O-])c1)=NCC2`: the activity, negative = inhibition is -8.09% [at 102 µM] (inactive).
